High-throughput results (PubChem)
In the library only some 21% were active in any assay of this set; here they are far more common.
Gal4-VP16 FLuc = inhibits Gal4-VP16 luciferase reporter, ROR gamma counter-screen; AID 2546; Drosophila S2 Gal4-VP16 UAS-luciferase, luminescence, 20 h; hit rate 3.5% among 310,000; Potency, µM (doses to about 53.6 µM), without a hit: at the top dose activity, negative = inhibition, hits mostly inhibitors;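 note: Gal4-VP16 expression switched on by copper sulfate through the metallothionein promoter; potency is the fitted concentration of half-maximal effect; nearly all actives have a fitted effect of over 50% in size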
DT40 TDP1 CPT = growth inhibition of DT40 Tdp1-/-;hTDP1 cells with camptothecin (screen for TDP1 inhibitors); hit rate 12% among 420,000; Potency, µM (titrated, usually from 46.2 µM), for inactives: top-dose activity change, negative = growth inhibition, usual class: inhibitors; AID 686979; chicken DT40 Tdp1-/-;hTDP1 cells + 20 nM CPT, ATP luminescence, 48 h; note: potency is the fitted concentration of half-maximal effect; nearly all actives have a fitted effect of over 55% in size
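Cell growth measured by CellTiter-Glo luminescence after a minimum 48 h, 37 C compound exposure with 20 nM CPT in Tdp1-knockout DT40 cells stably expressing hTDP1, seeded 400/well; qHTS titration format.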
RORgamma inh = blocks mouse ROR gamma transcriptional activity; P51450; Drosophila S2 Gal4-RORgamma UAS-luciferase reporter, 20 h; hit rate 5.4% among 310,000; Potency, µM (highest dose often 53.6 µM), for the others: at the highest dose activity change, negative = inhibition, actives largely listed as inhibitors; note: potency is the fitted concentration of half-maximal effect; nearly all actives have a fitted effect of over 60% in size
Target sequence (P51450 whole entry, looked up, the tested form may be a part): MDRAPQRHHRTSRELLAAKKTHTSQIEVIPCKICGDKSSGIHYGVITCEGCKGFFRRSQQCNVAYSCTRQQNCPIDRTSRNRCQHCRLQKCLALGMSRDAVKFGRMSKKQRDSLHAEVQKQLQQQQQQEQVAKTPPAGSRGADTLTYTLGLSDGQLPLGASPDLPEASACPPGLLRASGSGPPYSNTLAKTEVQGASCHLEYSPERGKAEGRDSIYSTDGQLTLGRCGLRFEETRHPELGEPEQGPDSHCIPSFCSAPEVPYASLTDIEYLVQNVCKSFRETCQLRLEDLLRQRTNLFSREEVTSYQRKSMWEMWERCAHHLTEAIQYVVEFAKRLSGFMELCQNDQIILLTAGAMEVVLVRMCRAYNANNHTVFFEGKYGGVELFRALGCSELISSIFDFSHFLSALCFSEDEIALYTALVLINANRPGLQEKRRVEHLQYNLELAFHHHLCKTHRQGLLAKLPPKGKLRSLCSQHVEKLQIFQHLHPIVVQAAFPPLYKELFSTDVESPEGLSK
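Luciferase reporter read in Schneider cells carrying Gal4-RORγ (mouse) and UAS-Photinus luciferase; cells given compound 1 h before 700 uM copper sulfate induction, then incubated 20 h at ambient temperature.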
IL-1B inflam inh = inflammasome signaling inhibition, IL-1 beta readout | THP-1 LPS/ATP IL-1B secretion, AlphaLISA, 16 h; active compounds read low | activity change, % at 57.5 µM | hit rate 4.7% among 360,000 | AID 743279; in the data active = activity change below about -50%; inconclusive = mostly about -30% to -49%
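THP-1 cells pretreated 1 hr with compounds (up to 57.5 uM final), then stimulated with LPS (250 ng/mL final) plus ATP (1.25 mM final); secreted IL-1B measured by AlphaLISA after 16 hr, decreased signal indicating inhibition.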
TDP1 cell noCPT = qHTS for Inhibitors of human tyrosyl-DNA phosphodiesterase 1 (TDP1): qHTS in cells in absence of CPT; hit rate 15% among 420,000; DT40 Tdp1-/- hTDP1 cells, no CPT, ATP luminescence, 48 h; Potency, µM (highest dose often 46.2 µM), for the others: top-dose activity change, negative = growth inhibition, usual class: inhibitors; note: potency is the fitted concentration of half-maximal effect; nearly all actives have a fitted effect of over 55% in size
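Growth of hTDP1-complemented DT40 Tdp1-knockout cells is measured by ATP luminescence after at least 48 hr compound exposure at 37 °C, with DMSO substituting for the 20 nM CPT used in the parallel screen.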
ELG1 repair inh = ELG1-dependent DNA repair inhibition. AID 504467. HEK293T ELG1-luciferase reporter, luminescence, 16 h; DNA damage induced by 5-fluorouridine. Potency, µM (doses to about 46.1 µM), for the others: at the highest dose activity change, negative = inhibition, hits mostly inhibitors. hit rate 2.3% among 330,000; note: potency is the fitted concentration of half-maximal effect; nearly all actives have a fitted effect of over 55% in size
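Luminescence from the luciferase reporter, measured 30 min after ONE-Glo reagent at room temperature, was the read-out. Beforehand, 2,000 cells per well were exposed for 16 hr at 37 °C to 5-fluorouridine together with compound or vehicle.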
* marks the source's active call; other numbers are inactive results; u = inconclusive; x = no result given; [ ] = another dose, or the depositor's remark. Unless noted, calls come from the whole dose curve; as a rule, active = well fitted curve in the direction sought with a large enough effect; inconclusive = small, poorly fitted or top-dose-only effect, or another doubt; inactive = no such curve, though single readings can be large; an effect the other way counts as inactive or inconclusive. % is set by controls: 0 for no effect and ±100 for the full control effect.

SMILES	Gal4-VP16 FLuc	DT40 TDP1 CPT	RORgamma inh	IL-1B inflam inh	TDP1 cell noCPT	ELG1 repair inh
C[C@@H]1CN([C@@H](C)CO)C(=O)c2cccc(NS(C)(=O)=O)c2O[C@H]1CN(C)C(=O)Nc1ccc(F)cc1	x	-22%	x	-9	-15%	15%
O=C(COC(=O)c1cccc(F)c1)NC(=O)NCc1ccccc1	x	-9%	x	13	17%	16%
CC1CC(=S)Nc2ccccc2N1C(=O)Nc1ccccc1 (stereo not given)	u	4%	10µM*	11	-10%	14%
O=C(OCC(=O)N1CCN(C(=O)COC(=O)c2ccc(O)cc2O)CC1)c1ccc(O)cc1O	x	-28%	x	3	u	-8%
Cc1ccccc1-c1nc(CS(=O)(=O)CC(=O)NCC(C)c2ccccc2)c(C)o1 (stereo not given)	x	u	x	x	16µM*	x
COC(=O)C1=C(C(=O)OC)[C@@H]2N(Cc3ccccc3)c3ccccc3[C@@]23C[C@@H](C(=O)OC)N(C(=O)NCc2ccccc2)C3=C1	-3%	x	-8%	x	x	x
CCCC(NC(=O)CCc1c(C)c2cc3c(-c4ccccc4)coc3cc2oc1=O)C(=O)O (stereo not given)	u	-10%	u	31	11%	13%
COc1ccc(S(=O)(=O)N(CC(=O)NCc2ccccn2)c2ccc(Cl)cc2)cc1	-13%	u	u	-54*	u	3%
CCCNC(=O)C1CCN(S(=O)(=O)c2ccc(-c3nn[nH]n3)cc2)CC1	1%	12µM*	26%	14	0.01µM*	0%
O=C(/C=C/NNC(=O)c1ccc(Br)cc1)c1ccccc1	-1%	2.9µM*	u	8	4.1µM*	u
Cc1ccc(C)c(NC(=O)NCc2ccc3c(c2)CCN3C(=O)c2ccccc2)c1	x	21µM*	x	x	u	x
Cc1cccc(N=Nc2c(C)nn(-c3ccccc3)c2N)c1C	u	u	2.5µM*	0	u	u
Cc1ccc2oc(C(=O)Nc3cccc(Cl)c3)cc(=O)c2c1	x	-14%	x	x	-16%	x
Cc1cccc(N2CCN(C(=O)c3ccc(Cl)c(S(=O)(=O)NCc4ccco4)c3)CC2)c1C	7%	u	u	13	u	18µM*
CN(c1ccc(S(=O)(=O)N2CCOCC2)cn1)C1CCCCC1	-6%	-62%	31%	18	23µM*	0%
CCOC(=O)Nc1ccc([N+](=O)[O-])cc1OC	x	-10%	x	0	-17%	x
CCOC(=O)CSC1=C(C#N)C(c2ccccc2OC)CC(=O)N1 (stereo not given)	4%	16µM*	4%	41	16µM*	-15%
COc1ccccc1N1CCN(C(=O)c2cc3c(s2)CCC3)CC1	-1%	u	27%	24	29µM*	-16%
CCOC1=C(C#N)CC2(CC1)c1ccccc1-c1ccccc12	x	u	x	-30	23µM*	x
Cc1noc(C)c1C(=O)NCCc1ccc(Cl)cc1	x	5%	4%[0.365 µM]	-2	-6%	4%
COc1ccccc1C1CCN(C(=O)c2cccc([N+](=O)[O-])c2)CC1	-2%	u	7%	x	16µM*	u
Cc1ccc(CNC(=O)CSc2nc3c(sc4ccccc43)c(=O)n2CCCN2CCCC2)cc1	-4%[10 µM]	23µM*	-19%	-90*	u	26%
Cc1ccc(Cn2nnc3c(=O)n(Cc4cccc(C)c4)cnc32)cc1	-5%	-9%	26%	-11	u	-13%
Cc1ccc(CNc2nc(NC(C)C)nc3ccsc23)c(C)c1	x	23µM*	x	-14	u	x
COc1ccccc1NC(=O)CCS(=O)(=O)c1cc2c3c(c1)CCN3C(=O)CC2	x	u	x	x	-8%	x
SMILES	Gal4-VP16 FLuc	DT40 TDP1 CPT	RORgamma inh	IL-1B inflam inh	TDP1 cell noCPT	ELG1 repair inh
Cc1cccn2c(=O)c(C(=O)NC3CCCCC3C)c(O)nc12 (stereo not given)	x	u	x	31	15µM*	18%
Cc1ccc(S(=O)(=O)c2nnn3c2nc(NCc2ccc4c(c2)OCO4)c2sccc23)cc1	x	u	x	x	13µM*	x
O=c1oc2ccccc2c(Nc2cc3ccccc3cc2O)c1[N+](=O)[O-]	-8%	5.8µM*	-10%	55	5.8µM*	u
FC(F)(F)Oc1ccccc1C(c1nnnn1C1CCCC1)N1CCN(C/C=C/c2ccccc2)CC1 (stereo not given)	x	u	x	-26	16µM*	x
COc1ccc(NC(=O)N2CCc3c(sc4c3CCCC4)C2c2ccc(F)cc2)cc1 (stereo not given)	x	u	x	x	21µM*	x
Cc1nc2c(c(=O)[nH]1)CSCC2	-1%	x	18%	x	x	x
NC(=O)CCc1nc2cc(C(F)(F)F)ccc2n(Cc2ccccc2)c1=O	2%	-15%	38%	-11	u	4%
COc1ccc(NC(=S)NC(=O)/C=C/c2ccco2)cc1	-19%	u	-3%	-2	u	-4%
CCc1cccc(NC(=O)Nc2ccc3c(c2)OCO3)c1	-11%	-4%	8%	u	-24%	21%
O=C(COc1ccc(F)cc1)Nc1ccc2nc(SCC(=O)N3CCOCC3)sc2c1	x	10µM*	x	x	12µM*	x
O=C(NCc1ccc(F)cc1)C1CCCN1C(=O)Nc1cccc(F)c1 (stereo not given)	-19%	11%	-16%[1.91 µM]	13	-10%	8%
COc1ccc(C(=O)Nc2cccc(-c3cn4ccsc4n3)c2)c(OC)c1	x	5.2µM*	x	x	6.5µM*	x
CCCNC(=O)C[C@@H]1CC[C@H]2NC[C@H](O)COC[C@@H]2O1	x	13%	x	27	4%	x
COc1ccc(C(=O)Nc2nc(-c3nnn(-c4ccc(C(C)C)cc4)c3C)ns2)cc1	x	13µM*	x	x	16µM*	x
O=C(NNc1ccccc1F)C1CCC1	2%	5%	u	2	-17%	16µM*
COc1ccc(/C=C2/CC/C(=C\c3ccc(OC)c(OC)c3OC)C2=O)c(OC)c1OC	-17%	u	1%	-22	8.2µM*	u
